The values that follow come from PubChem BioAssay (NCATS).

Inconclusive results are not listed. Unmarked numbers belong to inactive results. The source made the active and inactive calls. Calls follow the shape of the dose curve; as a rule, active = well fitted cell-killing curve with a large enough effect; inconclusive = small, poorly fitted or top-dose-only effect, or effect the other way; inactive = no such curve, though single readings can be large or run the other way.
Potency is read from the fitted curve at half-maximal effect.

One experiment is described as follows: Quantitative High-Throughput drug screen in 47 multiple myeloma cell lines against the NCATS MIPE library collection: OCIMY1_PLB cell viability assay (AID 1918979). Also: nearly all actives have a fitted effect of over 35% in size.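 As to viability: 100% = DMSO-only wells and 0% = cell-free media-only wells.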 To be noted: OCI-MY1 myeloma viability, CellTiter-Glo ATP, 48 h; series mostly up to 45.8 µM; viability: at the top concentration. In outline:
(§1)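 Plated at 500 cells per well, myeloma lines received MIPE 4.0 compounds by pin tool. Following 48 h culture at 37 °C, CellTiter-Glo luminescence gave viability relative to DMSO and media-only controls.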
For orientation: Cellular ATP, detected with luciferase, serves as a proxy for viable cell number.
Consider `CN(C)Cc1ccc(-c2nc3cccc4c3n2CCNC4=O)cc1`, for which the viability (as a rule, a read-out of living cells in per cent, often relative to untreated cells) is 88.3%. The same measure, in the same setting: with `O=c1[nH]cnc2c1ncn2[C@H]1CC[C@@H](CO)O1` the figure was 114%. `Cc1cc(OCCCc2c(C(=O)O)n(Cc3cccnc3)c3c(-c4c(COc5ccc(N6CCN([S+](C)(=O)[O-])CC6)cc5)nn(C)c4C)cccc23)cc(C)c1Cl`: the Potency is 13.2 µM (active).

The nature of another experiment: Quantitative High-Throughput drug screen in 47 multiple myeloma cell lines against the NCATS MIPE library collection: MM1S_ATCC cell viability assay (AID 1918980). Also: nearly all actives have a fitted effect of over 45% in size.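 As to viability (% of control): 100% = wells with DMSO only and 0% = wells with media only.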 To be noted: MM1S myeloma viability, CellTiter-Glo ATP luminescence, 48 h; series mostly up to 45.8 µM; viability (% of control): at the top concentration. In a few lines:
as §1
As to `CCC(=O)NC[C@H](Cc1ccc(OCCc2nc(-c3ccccc3)oc2C)cc1)NC(C)=CC(=O)c1ccc(C(F)(F)F)cc1`, the Potency was 1.87 µM (active).

For the compound `COc1cc2c(cc1OC)CN(CCc1ccc(NC(=O)c3cc(OC)c(OC)cc3NC(=O)c3cnc4ccccc4c3)cc1)CC2`, the Potency is 2.64 µM (active). On the same count and under the same terms, under `CC#CCn1c(N2CCC[C@@H](N)C2)nc2c1c(=O)n(Cc1nc(C)c3ccccc3n1)c(=O)n2C` stands 20.9 µM (active); under `c1cc(-c2sc(-c3ccncc3)c(-c3ccncc3)c2-c2ccncc2)ccn1`, 26.4 µM (active). On the same count and under the same terms, with `Cc1c(O)cccc1C(=O)N[C@@H](CSc1ccccc1)[C@H](O)CN1C[C@H]2CCCC[C@@H]2C[C@@H]1C(=O)NC(C)(C)C` the figure was 20.9 µM (active); with `CN[C@@H](C)C(=O)N[C@H]1CN(C(=O)CC(C)C)CC[C@H]2CC[C@@H](C(=O)NC(c3ccccc3)c3ccccc3)N2C1=O`, 9.35 µM (active).

Take `CC(C)(C)OC(=O)N[C@H]1CCCCCC=C[C@@H]2C[C@@]2(C(=O)NS(=O)(=O)C2CC2)NC(=O)[C@@H]2C[C@@H](OC(=O)N3Cc4cccc(F)c4C3)CN2C1=O`: the “viability (% of control)” value is 136%.

For the compound `COc1ccc(-c2nc(N3CCOCC3)c3sc(CN(C)c4ncc(C(=O)NO)cn4)cc3n2)cn1`, the “viability (% of control)” value is 0.694%.

Consider `N[C@@]1(C(=O)O)CS(=O)(=O)[C@H]2[C@H](C(=O)O)[C@H]21`, for which the Potency was 3.72 µM (active). `CC(C)=CC[C@@H](O)C1=CC(=O)c2c(O)ccc(O)c2C1=O`: the Potency is 0.662 µM (active). The same measure, in the same setting: under `CCOC1OC(=O)C[C@H]1NC(=O)[C@@H]1CCCN1C(=O)[C@@H](NC(=O)c1ccc(N)c(Cl)c1)C(C)(C)C` (some centres undefined) stands 26.4 µM (active). With `Nc1ncnc2c1nc(Cl)n2[C@@H]1O[C@H](CO)[C@@H](O)[C@@H]1O`, the Potency was 4.18 µM (active). Consider `NC1CCC(Nc2nc(Nc3ccc(C(=O)N4CCCCC4)cc3)c3ncn(-c4cccc(F)c4)c3n2)CC1` (centres undefined), for which the “viability (% of control)” value is 149%.

Consider `CC1(C)CCC2=C(O1)c1ccccc1C(=O)C2=O`, for which the Potency is 26.4 µM (active). Take `CN(C)Cc1ccc(-c2nc3cccc4c3n2CCNC4=O)cc1`: the Potency is 18.7 µM (active). The same measure, in the same setting: with `O=c1[nH]cnc2c1ncn2[C@H]1CC[C@@H](CO)O1` the figure was 11.8 µM (active); with `Cc1cc(OCCCc2c(C(=O)O)n(Cc3cccnc3)c3c(-c4c(COc5ccc(N6CCN([S+](C)(=O)[O-])CC6)cc5)nn(C)c4C)cccc23)cc(C)c1Cl`, 18.7 µM (active). In the case of `Cc1nnc(C(C)C)n1C1C[C@H]2CC[C@@H](C1)N2CC[C@H](NC(=O)C1CCC(F)(F)CC1)c1ccccc1` (some centres undefined), the Potency was 1.05 µM (active). Turning to `O=C(O)C(O)Cc1ccc(O)c(O)c1` (centres undefined), the Potency was 16.6 µM (active). `CC[C@@]1(O)C[C@H](O[C@H]2C[C@H](N(C)C)[C@H](O[C@H]3C[C@H](O)[C@H](O[C@H]4CCC(=O)[C@H](C)O4)[C@H](C)O3)[C@H](C)O2)c2c(cc3c(c2O)C(=O)c2c(O)cccc2C3=O)[C@@H]1C(=O)OC`: the Potency was 0.187 µM (active).

Another experiment in a line: Quantitative High-Throughput drug screen in 47 multiple myeloma cell lines against the NCATS MIPE library collection: MM1R_ATCC cell viability assay (AID 1918981). Also: nearly all actives have a fitted effect of over 35% in size. The conditions noted are these: MM1R multiple myeloma cells, CellTiter-Glo viability, 48 h; series mostly up to 45.8 µM; viability (% of control): at the top concentration. In a few lines:
as §1
In the case of `CC#CCn1c(N2CCC[C@@H](N)C2)nc2c1c(=O)n(Cc1nc(C)c3ccccc3n1)c(=O)n2C`, the “viability (% of control)” value was 103%. On the same count and under the same terms, with `COc1cccc([C@@H](C)NCCCc2ccccc2Cl)c1` the figure was 121%. Take `Cc1c(O)cccc1C(=O)N[C@@H](CSc1ccccc1)[C@H](O)CN1C[C@H]2CCCC[C@@H]2C[C@@H]1C(=O)NC(C)(C)C`: the Potency is 18.7 µM (active). Consider `CCn1cc(C(=O)O)c(=O)c2ccc(C)nc21`, for which the “viability (% of control)” value is 117%. For the compound `CN[C@@H](C)C(=O)N[C@H]1CN(C(=O)CC(C)C)CC[C@H]2CC[C@@H](C(=O)NC(c3ccccc3)c3ccccc3)N2C1=O`, the Potency was 14.8 µM (active). For the compound `CC(C)(C)OC(=O)N[C@H]1CCCCCC=C[C@@H]2C[C@@]2(C(=O)NS(=O)(=O)C2CC2)NC(=O)[C@@H]2C[C@@H](OC(=O)N3Cc4cccc(F)c4C3)CN2C1=O`, the “viability (% of control)” value is 121%. With `COc1ccc(-c2nc(N3CCOCC3)c3sc(CN(C)c4ncc(C(=O)NO)cn4)cc3n2)cn1`, the “viability (% of control)” value was 1.99%. With `C[C@]12CCC3c4ccc(O)cc4CCC3C1CCC2=O` (some centres undefined), the “viability (% of control)” value was 94.9%. Regarding `CC(C)=CC[C@@H](O)C1=CC(=O)c2c(O)ccc(O)c2C1=O`, the Potency is 0.264 µM (active). For the compound `CCOC1OC(=O)C[C@H]1NC(=O)[C@@H]1CCCN1C(=O)[C@@H](NC(=O)c1ccc(N)c(Cl)c1)C(C)(C)C` (some centres undefined), the “viability (% of control)” value is 105%.

In the case of `Nc1ncnc2ccccc12`, the “viability (% of control)” value was 115%. As for `Nc1ncnc2c1nc(Cl)n2[C@@H]1O[C@H](CO)[C@@H](O)[C@@H]1O`, the Potency is 0.935 µM (active). With `O=C(NOCC(O)CO)c1cc(Br)c(F)c(F)c1Nc1ccc(I)cc1F` (centres undefined), the “viability (% of control)” value was 89.8%. The same measure, in the same setting: with `NC1CCC(Nc2nc(Nc3ccc(C(=O)N4CCCCC4)cc3)c3ncn(-c4cccc(F)c4)c3n2)CC1` (centres undefined) the figure was 112%. Take `CC1(C)CCC2=C(O1)c1ccccc1C(=O)C2=O`: the Potency was 23.5 µM (active). For `CN(C)Cc1ccc(-c2nc3cccc4c3n2CCNC4=O)cc1`, the Potency is 20.9 µM (active). Take `O=c1[nH]cnc2c1ncn2[C@H]1CC[C@@H](CO)O1`: the “viability (% of control)” value is 116%. `COC(=O)C1=CO[C@@H](O)[C@@H]2C(CO)=CC[C@@H]12`: the Potency is 18.7 µM (active). The same measure, in the same setting: with `CCCCCNC(=O)N1CCC(CN(Cc2ccc(Cl)cc2)Cc2ccc([N+](=O)[O-])s2)C1` (centres undefined) the figure was 14.8 µM (active). `Cc1nnc(C(C)C)n1C1C[C@H]2CC[C@@H](C1)N2CC[C@H](NC(=O)C1CCC(F)(F)CC1)c1ccccc1` (some centres undefined): the “viability (% of control)” value was 112%. For the compound `Cc1ccc(F)c(NC(=O)Nc2ccc(-c3cccc4[nH]nc(N)c34)cc2)c1`, the Potency was 23.5 µM (active). Same read-out and setting: with `O=C(O)C(O)Cc1ccc(O)c(O)c1` (centres undefined) the figure was 20.9 µM (active). As to `COc1ccc(-c2coc3cc(O)cc(O)c3c2=O)cc1`, the “viability (% of control)” value was 124%.

Turning to `Cc1ccc([C@@H]2O[C@H](CO)[C@@H](O)[C@H](O)[C@@H]2O)cc1Cc1ccc(-c2ccc(F)cc2)s1`, the Potency was 18.7 µM (active). For the compound `OC[C@H]1O[C@@H](Oc2cc(O)cc(C=Cc3ccc(O)cc3)c2)[C@H](O)[C@@H](O)[C@H]1O`, the “viability (% of control)” value is 93.1%.

Consider `CC[C@@]1(O)C[C@H](O[C@H]2C[C@H](N(C)C)[C@H](O[C@H]3C[C@H](O)[C@H](O[C@H]4CCC(=O)[C@H](C)O4)[C@H](C)O3)[C@H](C)O2)c2c(cc3c(c2O)C(=O)c2c(O)cccc2C3=O)[C@@H]1C(=O)OC`, for which the Potency is 0.209 µM (active).
